NPC1 promoter act – qHTS Assay for NPC1 Promoter Activators | Huh7 NPC1 promoter luciferase reporter, 24 h | Potency, µM (titrated, usually from 9.22 µM), inactives show at the highest dose activation, most hits filed as activators | hit rate 2.4% among 320,000 | AID 485313, 2010; also: % of control where 0% means no effect; nearly all actives have a fitted effect of over 60% in size
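Stable NPC1-promoter luciferase Huh7 line; cpd (DMSO) 24 h, 37 °C, 5% CO2; Amplite luciferase reagent 10 min RT; luminescence readout. qHTS format.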
FLuc counter – qHTS profiling assay for firefly luciferase inhibitor/activator using purifed enzyme and Km concentrations of substrates (counterscreen for miR-21 project); Luciferin 4-monooxygenase (Photinus pyralis), P08659; purified FLuc, Km substrates, luminescence inhibition; Potency, µM (highest dose often 57.5 µM), for inactives: at the top dose activity change, negative = inhibition, hits mostly inhibitors; hit rate 6.9% among 360,000; AID 588342, 2011;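 also: plate controls were vehicle for no effect and reference inhibitor for full effect; nearly all actives have a fitted effect of over 55% in size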
Target sequence (P08659 whole entry, looked up): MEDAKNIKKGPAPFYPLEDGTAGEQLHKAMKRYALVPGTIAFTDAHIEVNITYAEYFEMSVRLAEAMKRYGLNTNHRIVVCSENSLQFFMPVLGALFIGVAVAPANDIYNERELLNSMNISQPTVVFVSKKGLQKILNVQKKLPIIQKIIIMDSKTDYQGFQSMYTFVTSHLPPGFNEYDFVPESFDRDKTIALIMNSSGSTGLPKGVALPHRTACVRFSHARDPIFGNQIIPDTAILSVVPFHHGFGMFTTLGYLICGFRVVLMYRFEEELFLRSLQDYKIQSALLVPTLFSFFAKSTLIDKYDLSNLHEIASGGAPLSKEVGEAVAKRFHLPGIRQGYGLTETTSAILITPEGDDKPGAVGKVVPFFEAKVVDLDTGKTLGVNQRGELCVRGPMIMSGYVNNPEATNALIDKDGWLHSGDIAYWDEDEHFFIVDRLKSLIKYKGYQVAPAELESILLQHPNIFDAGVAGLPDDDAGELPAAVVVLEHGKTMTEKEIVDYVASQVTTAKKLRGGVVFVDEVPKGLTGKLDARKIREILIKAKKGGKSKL
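Purified P. pyralis luciferase, 10 nM final, with Km-level 10 uM D-luciferin and 10 uM ATP in 50 mM Tris acetate pH 7.5, 10 mM Mg acetate, 0.01% Tween-20, 0.05% BSA; 6-point qHTS titration about 60 µM downward; luminescence read.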
Rab9 promoter act – qHTS Assay for Rab9 Promoter Activators. Potency, µM (highest dose often 9.22 µM), without a hit: at the highest dose activation, negative = inhibition, most hits filed as activators. AID 485297, 2010. hit rate 2.8% among 320,000. Huh7 Rab9 promoter-luciferase reporter, luminescence, 24 h; also: % of control where 0% means no effect; nearly all actives have a fitted effect of over 60% in size
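Stable Rab9-luc Huh7, 1500 cells/well, 2 h settle; cmpd in DMSO, 24 h, 37 °C/5% CO2; luciferase reagent 10 min RT; luminescence.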
ELG1 DNA repair – qHTS screen for small molecules that inhibit ELG1-dependent DNA repair in human embryonic kidney (HEK293T) cells expressing luciferase-tagged ELG1 | HEK293T ELG1-luciferase reporter, luminescence, 16 h; DNA damage induced by 5-fluorouridine | Potency, µM (doses to about 46.1 µM), for inactives: top-dose activity change, negative = inhibition, hits mostly inhibitors | hit rate 2.3% among 330,000 | AID 504467, 2011; also: % is scaled to controls: 0 for no effect and ±100 for the full control effect; nearly all actives have a fitted effect of over 55% in size
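Overnight (16 hr) co-exposure of 2,000 cells/well to 5-fluorouridine and compound at 37 °C preceded detection. Luciferase was quantified via ONE-Glo luminescence; loss of signal denotes inhibition.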
SMN2 splice enh – qHTS Assay for Enhancers of SMN2 Splice Variant Expression | HEK293 SMN2-luciferase splicing reporter, luminescence, 30-36 h | AID 1458, 2008 | Potency, µM (series often up to 46.1 µM), for the others: at the highest dose activity change, positive = activation, hits mostly activators | hit rate 2.8% among 210,000; also: % of control where 0% means no effect; nearly all actives have a fitted effect of over 55% in size
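HEK293 cells carry an SMN2 minigene-luciferase reporter in which exon 7 inclusion puts luciferase in frame. Cells were seeded at 2000 cells/well, attached for 10-12 hours, then exposed to compounds for 30-36 hours at 37C before ONE-Glo luminescence.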
ELG1 genotoxic – qHTS screen for small molecules that induce genotoxicity in human embryonic kidney (HEK293T) cells expressing luciferase-tagged ELG1 | HEK293T ELG1-luciferase reporter, luminescence, 16 h | Potency, µM (series often up to 46 µM), without a hit: at the top dose activity change, positive = activation, hits mostly activators | hit rate 1.3% among 330,000; also: % of control where 0% means no effect; nearly all actives have a fitted effect of over 60% in size
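ELG1-luciferase HEK293T cells, 2,000/well; compound pinned in; 16 hr, 37 °C, 5% CO2; ONE-Glo, 30 min RT; luminescence on CCD imager.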
Numbers without * were called inactive; ? = inconclusive; nt = no result given; [ ] = dose if it differs, or a comment. Sampled rows, rich in hits. Any-hit rate of the full collection: about 9.3%. Calls follow the shape of the dose curve; as a rule, active = well fitted curve in the direction sought with a large enough effect; inconclusive = small, poorly fitted or top-dose-only effect, or another doubt; inactive = no such curve, though single readings can be large; an effect the other way counts as inactive or inconclusive. Potency is read from the fitted curve at half-maximal effect.

SMILES | NPC1 promoter act | FLuc counter | Rab9 promoter act | ELG1 DNA repair | SMN2 splice enh | ELG1 genotoxic
CC(C)(C)n1ncc2c(=O)n(CC(=O)Nc3ccc(Cl)cc3)cnc21 | 0.9% | 1.4% | 2.1% | -10.7% | -14.3% | -1.3%
COc1cccc(/C=N/Nc2ncccc2[N+](=O)[O-])c1OC | ? | 0.301µM* | -4.7% | ? | nt | 0.291µM*
O=c1c(-c2ccc(Cl)cc2)c[nH]n1-c1ccccc1 | ? | 9.53µM* | -0.4%[1.84 µM] | ? | nt | 12.2%
O=C(Nc1ccc(Br)cc1)N1CCCCCC1 | ? | 10.7µM* | 2.24µM* | ? | nt | ?
COc1ccc(NC(=O)COC(=O)C2CC2)c(OC)c1 | -1.0% | nt | 10.8% | 25.3% | nt | 2.4%
COC(=O)c1c(NC(=O)CCCOc2ccccc2C)sc2c1CCC2 | nt | 4.4% | nt | nt | -7.6% | nt
Nc1c(C(=O)c2ccccc2)sc2nsc(SCCN3CCOCC3)c12 | ? | 21.3µM* | ? | ? | nt | 8.5%
COc1ccccc1NS(=O)(=O)c1ccc(N/N=C/c2ccccc2OCC(=O)O)c([N+](=O)[O-])c1 | -1.8% | ? | -5.7% | 10.0% | nt | 0.0%
CCc1nnc(NC(=O)C2CCCN2C(=O)Nc2ccccc2)s1 (centres undefined) | 0.5% | 0.2% | 2.5% | ? | 4.9% | -0.2%
Cc1ccc(CNC(=O)Cn2cnc(S(=O)(=O)N3CCC(C)CC3)c2)o1 | -4.0% | 0.8% | -0.3% | 18.3% | nt | 1.7%
Cn1c(SCC(=O)c2ccccc2)nnc1-c1ccco1 | 26.1% | 21.3µM* | ? | ? | 14.3% | ?
COc1cc(C(=O)OCc2ccc(C)cc2)cc(NC(=O)c2cccs2)c1OC | -5.5% | -1.0% | -1.0% | 20.6µM* | -9.9% | -0.5%
COc1ccc(/C=N/NC(=O)c2ccccc2Cl)cc1CSc1nc2ccccc2s1 | -17.3% | -1.3% | 1.8% | -0.6% | -43.4% | ?
CCOCN(C(=O)Cn1c(CC(C)C)nc2ccccc21)c1c(C)cccc1CC | nt | 5.5% | nt | nt | -9.2% | nt
CC(=O)c1cccc(NC(=S)NC(=O)c2ccccc2Br)c1 | 5.8% | 16.9µM* | 1.0% | 1.2% | -4.3% | 0.7%
Cc1ccc(OCC(=O)NCC(=O)Nc2ccc(F)cc2)c([N+](=O)[O-])n1 | -3.7% | 6.0% | 1.2% | 3.4% | 0.3% | -2.8%
COC(=O)C1=C(C)NC(C)=C(C(=O)OC)C1/C=C/c1ccccc1 | -1.7% | 1.0% | -1.0% | ? | 26.3% | 16.4µM*
CC1=C(c2ccc(F)cc2)S(=O)(=O)N=C1N1CCC(C(=O)NCCc2ccco2)CC1 | nt | -1.0% | nt | nt | nt | nt
CCOC(=O)C1(Cc2cccc(OC)c2)CCCN(C(=O)c2cc(C)[nH]n2)C1 (centres undefined) | -2.6% | 1.0% | -2.4% | -17.0% | nt | -5.4%
O=C(NC1CCCC1)c1ccc(Cl)c(S(=O)(=O)N2CCCCC2)c1 | -0.4% | -1.3% | -4.8% | 5.5% | nt | -6.6%
CN1CCc2ccccc2[C@@H]1Cc1ccccc1NC(=O)c1sc2ccccc2c1Cl | nt | nt | nt | nt | 3.4%[9.22 µM] | nt
O=C(CN1C(=O)/C(=C/c2ccco2)SC1=S)Nc1ccc(C(=O)O)c(O)c1 | 0.4% | 19µM* | 2.1% | 19.0% | nt | 4.1%
CCCC(=O)n1nc(-c2ccco2)nc1SCc1ccccc1 | 13.3% | 9.53µM* | 17.4% | ? | ? | 7.6%
CN(CC(=O)Nc1ccccc1N1CCOCC1)S(=O)(=O)c1ccc(Cl)cc1 | 0.8% | 9.2% | -2.9% | 25.9µM* | -27.2% | -13.9%
Cc1ccc(N(C)S(=O)(=O)c2cccc(C(=O)NCC(c3ccco3)N3CCCC3)c2)cc1 (centres undefined) | -5.5% | -1.8% | -2.2% | -27.8% | nt | -2.2%
SMILES | NPC1 promoter act | FLuc counter | Rab9 promoter act | ELG1 DNA repair | SMN2 splice enh | ELG1 genotoxic
CCc1ccccc1NC(=O)CSc1nccn1C | nt | -4.9% | nt | nt | 0.0% | nt
O=C(NC(=S)Nc1ccc(C(=O)N2CCOCC2)cc1)c1ccc([N+](=O)[O-])cc1 | -6.0% | 5.3% | -0.7% | -15.8% | 0.9% | 2.4%
CCCS(=O)(=O)c1nc(S(=O)(=O)c2ccc(C)cc2)c(N(C)Cc2ccccc2)s1 | nt | -2.0% | nt | nt | -2.3% | nt
O=C(N/N=C/C=C/c1ccccc1[N+](=O)[O-])c1cc(-c2cccnc2)nc2ccccc12 | 3.4% | ? | 0.2% | 16.4µM* | -11.3% | -6.8%
Cc1ccc(S(=O)(=O)Nc2ccc(N3CCOCC3)nc2)cc1 | -4.4% | 2.2% | -5.2% | -0.5% | -5.0% | 1.7%
Cc1ccc2sc(-c3ccc(N)cc3)nc2c1 | nt | 0.169µM* | nt | nt | 0.631µM* | nt
Cc1cccc(Nc2nc3c(s2)CCCC3)c1 | ? | 4.78µM* | 3.55µM* | ? | 28.2%[1.84 µM] | ?
CSc1nnc(-c2ccco2)c(-c2ccco2)n1 | -0.1% | ? | 7.2% | -2.4% | ? | 2.7%
CN(C)c1ccc(/C=C2\C(=O)Nc3ccccc32)cc1 | 1.46µM* | nt | 3.66µM* | nt | 3.16µM* | nt
CCCc1nnc(SCC(=O)N2CCCCC2C)n1CCOC (centres undefined) | -1.6% | 0.4% | -10.0% | 9.4% | nt | 1.6%
Cc1ccccc1N1CCN(C2CCCN(C(=O)c3cnsn3)C2)CC1 (centres undefined) | -5.1% | -2.4% | 1.0% | 11.0% | nt | -1.2%
Cc1ccc(S(=O)(=O)N2CCC(NC(=O)c3cccc(C)c3)CC2)cc1 | -2.4% | 2.0% | -0.2% | 12.9% | -2.8% | 2.4%
Cc1cc(C(=O)COC(=O)c2ccc(NC(=O)CC#N)cc2)c(C)n1C1CC1 | ? | 13.5µM* | 3.98µM* | ? | nt | 18.3%
COc1cc(C(=O)Nc2cccc(NC(=O)c3ccccc3)c2)cc(OC)c1OC | -0.8% | 15.1µM* | 2.4% | ? | nt | -8.2%
CC(=O)c1sc(NC(=O)C=C(C)C)nc1C | 18.7% | ? | 28.3% | ? | 20µM* | 18.4µM*
CCN(CC)C(=O)COc1ccc(/C(C)=N/NC(=O)c2ccccc2O)cc1 | 13.0% | 6.75µM* | ? | ? | -16.3% | 18.0%
CCc1nccn1CCC(=O)N1CCCC(Nc2ccc(F)cc2)C1 (centres undefined) | -0.5% | 0.6% | 0.6% | 1.4% | nt | -2.8%
COc1ccc(NC(=O)c2cc3cc(C)ccc3[nH]2)cc1 | nt | -0.7% | nt | nt | nt | nt
COc1ccc2c(=O)cc(-c3ccccc3F)oc2c1 | ? | 21.3µM* | ? | ? | nt | ?
COc1ccc(-c2cc(-c3ccccc3)c(C#N)c(S(C)=O)n2)cc1 (centres undefined) | -3.9% | -0.2% | -18.5% | -16.3% | -26.3% | -3.7%
COc1ccc(Cc2noc(CN(C)CCc3ccccc3)n2)cc1OC | -6.2% | 0.7% | -0.3% | ? | nt | -13.1%
Cc1nc2oc3ccc(Cl)cc3c(=O)c2cc1C(=O)O | ? | 23.9µM* | ? | ? | nt | 15.5%
